Results filed as inconclusive are left out. Unmarked numbers belong to inactive results. Calls of active or inactive are those of the source. Calls follow the shape of the dose curve; as a rule, active = well fitted cell-killing curve with a large enough effect; inconclusive = small, poorly fitted or top-dose-only effect, or effect the other way; inactive = flat fitted curve, though single readings scatter.
Test system: HeLa
Assay: Primary qHTS to identify gynecologic anti-cancer compounds using libraries of approved drugs and bioactive compounds (AID 1345084); also: nearly all actives have a fitted effect of over 55% in size
Settings: Gynecologic cancer cell panel viability, ATPlite luminescence, 48 h; series mostly up to 57.5 µM; activity change, negative = cytotoxicity: at the top concentration
Summary of the method: (§1)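 Measured: luminescence after ATPlite addition (15 min, RT). Exposure: 48 h, 37 C, 5% CO2.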
% is scaled to controls: 0 for no effect and ±100 for the full control effect; potency is read from the fitted curve at half-maximal effect.

SMILES	activity change, negative = cytotoxicity
CC(C)[C@@H](C)/C=C/[C@@H](C)[C@H]1CC[C@H]2C3=CC=C4C[C@@H](O)CC[C@]4(C)C3=CC[C@]12C	9.49%
OCC(Cc1ccccc1)Nc1nc(Oc2ccc3c(c2)CCC3)nc2c1ncn2Cc1ccc(-c2ccccc2)cc1 (stereo unspecified)	-25.5%
CCN(CCCOc1ccc2c(Nc3cc(CC(=O)Nc4cccc(F)c4)[nH]n3)ncnc2c1)CCOP(=O)(O)O	-36.4%
O=C1c2c(O[C@@H]3O[C@H](CO)[C@@H](O)[C@H](O)[C@H]3O)cc(O)cc2OC1(O)Cc1ccc(O)cc1 (stereo partly specified)	3.3% [at 25.3 µM]
CCCCn1c(-c2ccccc2)nc(-c2ccccc2)c1CN(Cc1ccc2c(c1)OCO2)Cc1ccc2c(c1)OCO2	0.189%
Cc1ccc(C2(COC(=O)C(C)C)CO2)c(OC(=O)C(C)C)c1 (stereo unspecified)	-2.14% [at 38.5 µM]
CCC(C)n1cc(C)c2c(C(=O)NCc3c(C)cc(C)[nH]c3=O)cc(-c3ccc(N4CCNCC4)nc3)cc21 (stereo unspecified)	2.44%
COc1cc2ncnc(Oc3cccc(NC(=O)Nc4cc(C(C)(C)C(F)(F)F)on4)c3)c2cc1OC	-6.49%
CC1(C)CC[C@]2(C(=O)OC3OC(CO)C(O)C(O)C3O)CC[C@]3(C)C(=CCC4[C@@]5(C)CC[C@H](OC6OC(C(=O)O)C(O)C(O)C6O)C(CO)(CO)C5CC[C@]43C)[C@@H]2C1 (stereo partly specified)	-15.8% [at 11.6 µM]
O=[N+]([O-])c1ccc(-[n+]2nc(-c3ccccc3)nn2-c2ccc(I)cc2)cc1	0.456%
O=C(NC(NC(=S)Nc1ccc(F)c([N+](=O)[O-])c1)C(Cl)(Cl)Cl)C(c1ccccc1)c1ccccc1 (stereo unspecified)	0.0288% [at 25.3 µM]
Cc1ccc(C(=O)N2CCN(c3ccc([N+](=O)[O-])cc3)CC2)cc1Cl	4.47%
C=C1/C(=C/C=C2\CCC[C@]3(C)[C@@H]([C@H](C)/C=C/C(=O)C4CC4)CC[C@@H]23)C[C@@H](O)C[C@@H]1O	21.1%

Test system: Hek293T
Assay: as above
Settings: Gynecologic cancer cell panel viability, ATPlite luminescence, 48 h, control line for the selectivity index; series mostly up to 57.5 µM; activity change, negative = cytotoxicity: at the top concentration
Summary of the method: as §1

SMILES	Potency	activity change, negative = cytotoxicity
CCCCn1ccc(N2CCC(c3ccccc3)CC2)c(Cl)c1=O	31.6 µM (active)	
COc1ccccc1NC(=O)Nc1ccc2ccccc2c1		-5.01%
CCOC(=O)c1cnn(-c2ccc(NC(=O)C(Cl)=C(Cl)Cl)cc2)c1C(F)(F)F		-0.0281%
CN(CCCNC(=O)c1ccc2nc3c(c(Cl)c2c1)CCCC3)Cc1ccccc1		-1.17%
Cc1ccc2c(Nc3ccc(Cl)cc3)nccc2c1Nc1ncccc1-c1ncnc2nc[nH]c12		-24.7%
O=C(NCc1ccc(Oc2ccccc2)cc1)c1nc(-c2cc(Br)c(O)c(Br)c2)no1		-0.842%
CCN(CC)c1ccc(C(=C2C=CC(=[N+](CC)CC)C=C2)c2cc(S(=O)(=O)O)ccc2S(=O)(=O)[O-])cc1	12.6 µM (active)	
O=C(Nc1ccc(F)cc1)N1CCc2ccccc2C1c1ccc(C(F)(F)F)cc1 (stereo unspecified)		-2.24%
CC(C)(C)c1ccc(-c2nc3ccccc3[nH]2)cc1	2.24 µM (active)	
COc1ccccc1-c1cc(Nc2cccc(CS(N)(=O)=O)c2)ncn1	20 µM (active)	
CC1CCC2C(=CCC(O)C2(C)C)C1(C)Cc1c(O)cc(CO)c(C=O)c1O (stereo unspecified)		-26.6% [at 38.5 µM]
CCN1CCN(Cc2ccc(-c3cc4c(NC(C)c5ccccc5)ncnc4[nH]3)cc2)CC1 (stereo unspecified)		-11.3%
CN1CCN(C(=O)c2ccc(Nc3nccc(-c4cccs4)n3)cc2Cl)CC1		-6.27%
CC(C)[C@@H](C)/C=C/[C@@H](C)[C@H]1CC[C@H]2C3=CC=C4C[C@@H](O)CC[C@]4(C)C3=CC[C@]12C		-3.34%
OCC(Cc1ccccc1)Nc1nc(Oc2ccc3c(c2)CCC3)nc2c1ncn2Cc1ccc(-c2ccccc2)cc1 (stereo unspecified)		-29.8%
Cc1[nH]c(/C=C2\C(=O)Nc3ccc(F)cc32)c(C)c1C(=O)NC[C@H](O)CN1CCOCC1		6.99%
CCN(CCCOc1ccc2c(Nc3cc(CC(=O)Nc4cccc(F)c4)[nH]n3)ncnc2c1)CCOP(=O)(O)O		2.48%
CCCCn1c(-c2ccccc2)nc(-c2ccccc2)c1CN(Cc1ccc2c(c1)OCO2)Cc1ccc2c(c1)OCO2		0.798%
Cc1ccc(C2(COC(=O)C(C)C)CO2)c(OC(=O)C(C)C)c1 (stereo unspecified)		-8.46% [at 38.5 µM]
CCC(C)n1cc(C)c2c(C(=O)NCc3c(C)cc(C)[nH]c3=O)cc(-c3ccc(N4CCNCC4)nc3)cc21 (stereo unspecified)		2.48%
Cn1nccc1Nc1nccc(-c2ccn([C@H](CO)c3ccc(Cl)c(F)c3)c(=O)c2)n1		-24.7%
COc1cc2ncnc(Oc3cccc(NC(=O)Nc4cc(C(C)(C)C(F)(F)F)on4)c3)c2cc1OC		1.9%
CC1(C)CC[C@]2(C(=O)OC3OC(CO)C(O)C(O)C3O)CC[C@]3(C)C(=CCC4[C@@]5(C)CC[C@H](OC6OC(C(=O)O)C(O)C(O)C6O)C(CO)(CO)C5CC[C@]43C)[C@@H]2C1 (stereo partly specified)		-26.5% [at 11.6 µM]
O=[N+]([O-])c1ccc(-[n+]2nc(-c3ccccc3)nn2-c2ccc(I)cc2)cc1		2.56%
O=C(NC(NC(=S)Nc1ccc(F)c([N+](=O)[O-])c1)C(Cl)(Cl)Cl)C(c1ccccc1)c1ccccc1 (stereo unspecified)		-0.478% [at 25.3 µM]
Cc1ccc(C(=O)N2CCN(c3ccc([N+](=O)[O-])cc3)CC2)cc1Cl		-20.7%
CC(=O)N1c2ccc(-c3ccc(C(=O)O)cc3)cc2C(Nc2ccc(Cl)cc2)CC1C (stereo unspecified)		-27.4%
C=C1/C(=C/C=C2\CCC[C@]3(C)[C@@H]([C@H](C)/C=C/C(=O)C4CC4)CC[C@@H]23)C[C@@H](O)C[C@@H]1O		-1.86%

Reference: PubChem BioAssay (NCATS)
